According to PubChem BioAssay:
Calls of active or inactive are those of the source.

What was measured:
[1] = tested on: Human papillomavirus type 1a protein E7 (residues 44-93); experiment: small molecules binding HPV E7 44-93 – biochemical, small-molecule microarray, residues 44-93, 635 nm fluorescence, primary screen (AID 1108); conditions: fluorescence 635 nm, higher = more signal;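 further: E7 fragment applied at 1 µg/mL in TBST for 1 h at 4 C; score combines spot fluorescence with its signal to noise ratio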
[2] = hepatitis C replication reporter changes, two-sided – Huh7 cells, luciferase reporter, HCV replication inhibitor project, primary screen (AID 1109); conditions: Huh7 HCV replicon luciferase reporter, 48 h; higher = more signal;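 further: huh7 hepatoma cells harbouring a luciferase neomycin HCV replicon reporter; luciferase luminescence as measure of HCV replicon replication; test concentration not given here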
[3] = target: Left-right determination factor 2 (Homo sapiens) (UniProt O00292); experiment: small molecules binding LEFTY2 protein – biochemical, small-molecule microarray, 635 nm fluorescence scan, primary screen (AID 1110); conditions: higher = more signal
[4] = target: Calmodulin-1 (Homo sapiens) (UniProt P0DP23); experiment: small molecules binding calmodulin-1 with EGTA – biochemical, small-molecule microarray, Cy5-labelled CALM1, profiling panel (AID 1111); conditions: Cy5-CALM1 binding fluorescence, higher = more signal;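 further: labelled calmodulin applied in Tris saline Tween buffer holding calcium plus EGTA and DTT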
[5] = target: Calmodulin-1 (Homo sapiens) (UniProt P0DP23); experiment: small molecules binding Ca-loaded calmodulin-1 – biochemical, small-molecule microarray, Cy5-labelled CALM1, plus calcium, artefact control for SMM control-protein annotation, profiling panel (AID 1112); conditions: Cy5-CALM1 binding fluorescence, higher = more signal;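 further: score merges spot fluorescence with signal to noise from triplicate slides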
[6] = probe aWnt5a binding to arrayed compounds – biochemical, biotinylated probe, 635/667 nm fluorescence, primary screen (AID 1113); conditions: small-molecule microarray, higher = more signal;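 further: score merges 667 nm fluorescence intensity with signal-to-noise per printed feature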
[7] = probe aShh binding to arrayed compounds – biochemical, biotinylated probe, 635/667 nm fluorescence, primary screen (AID 1114); conditions: small-molecule microarray, higher = more signal;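 further: probe is biotin-labelled aShh protein from a stem cell growth factor screen; measures binding of labelled protein to compounds printed on the slide; score merges feature fluorescence at 667 nm with signal-to-noise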
[8] = probe aNog binding to arrayed compounds – biochemical, biotinylated probe, 635/667 nm fluorescence, primary screen (AID 1115); conditions: small-molecule microarray, higher = more signal;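 further: probe is biotinylated aNog protein used at 0.15 µg/mL for 1 h at 4 C; z-score combines 667 nm fluorescence of each spot with its signal to noise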
[9] = target: Torsin-1A-interacting protein 1 (Homo sapiens) (UniProt Q5JTV8); experiment: compound microarray binding of lysate hLAP1 – cell lysate, small-molecule microarray, COS7 lysate, 635/667 nm fluorescence, primary screen (AID 1116); conditions: 635 nm fluorescence, higher = more signal
[10] = target: Alpha-bungarotoxin (Bungarus multicinctus) (UniProt P60615); experiment: compounds binding labelled alpha-BTX control protein – biochemical, small-molecule microarray, Alexa647 label, 635/667 nm fluorescence, artefact control for SMM control protein annotation, profiling panel (AID 1117); conditions: alpha-BTX-A647 binding fluorescence, higher = more signal
Albumin (Bos taurus) = Albumin (Bos taurus) (UniProt P02769); experiment: compounds binding labelled BSA control protein – biochemical, small-molecule microarray, Alexa647 label, 635/667 nm fluorescence, artefact control for SMM control protein annotation, profiling panel (AID 1118); conditions: BSA-A647 binding, fluorescence 635 nm, higher = more signal;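 further: score merges 667 nm emission intensity and signal-to-noise per printed compound spot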
[11] = probe aXIP binding to arrayed compounds – biochemical, NeuroSMM set, 635/667 nm fluorescence, primary screen (AID 1119); conditions: small-molecule microarray, higher = more signal, called active from +8 up or from −8 down;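 further: probe is the protein aXip251-270 applied at 1 µg/mL to compound-printed slides; binding of probe to printed compounds measured as 667 nm fluorescence plus signal to noise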
[12] = probe aNOTCH3 binding on compound microarray – biochemical, small-molecule microarray, 635/667 nm fluorescence, primary screen (AID 1120); conditions: higher = more signal;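 further: probe is a biotin-tagged antibody raised against NOTCH3 rather than NOTCH3 protein; score merges spot fluorescence near 667 nm with spot signal to noise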
[13] = probe aNOTCH2 binding on compound microarray – biochemical, small-molecule microarray, 635/667 nm fluorescence, primary screen (AID 1121); conditions: higher = more signal;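 further: score merges feature fluorescence read at 667 nm with its signal to noise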
[14] = target: Carbonic anhydrase 2 (Homo sapiens) (UniProt P00918); experiment: compounds binding carbonic anhydrase 2 – biochemical, small-molecule microarray, Alexa647-labelled CAII, profiling panel (AID 1122); conditions: CAII-A647 binding fluorescence, higher = more signal
[15] = COS7 lysate on small-molecule microarray, probe aHis, 635 nm (AID 1123); conditions: COS7 cell lysate, fluorescence, higher = more signal;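 further: z-score combines 667nm fluorescence intensity with signal-to-noise per printed compound spot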
[16] = probe aLAP1 signal on lysate-treated microarray – cell lysate, small-molecule microarray, COS7 lysate, primary screen (AID 1124); conditions: probe aLAP1, fluorescence, higher = more signal;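 further: lysate comes from COS7 cells expressing LAP1 and is applied at 0.3 µg/mL; score merges spot fluorescence near 667 nm with signal-to-noise over triplicate slides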
Sam68 (KHDRBS1) = experiment: compounds binding KHDRBS1 protein – biochemical, small-molecule microarray, 635 nm fluorescence, primary screen (AID 1125); conditions: higher = more signal;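 further: score merges 667 nm channel intensity with signal to noise over triplicate slides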
[17] = tested on: Chordin-like protein 2 (CHRDL2); experiment: compounds binding chordin-like 2 – biochemical, small-molecule microarray, 635 nm fluorescence, primary screen (AID 1126); conditions: fluorescence 635 nm, higher = more signal;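 further: printed compound slides probed with Chrdl2 protein at 4 µg/mL for 1 h at 4 C; score merges 667 nm emission intensity with signal to noise over three replicate slides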
[18] = target: Concanavalin-A (Canavalia ensiformis) (UniProt P02866); experiment: compounds binding concanavalin A lectin – biochemical, small-molecule microarray, Alexa647 label, 635 nm, artefact control for SMM control protein annotation, primary screen (AID 1127); conditions: ConA-A647 binding fluorescence, higher = more signal;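 further: z combines 667 nm emission intensity with signal-to-noise across three replicate slides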
Chain of Concanavalin-A (Canavalia ensiformis) (P02866 whole entry, looked up): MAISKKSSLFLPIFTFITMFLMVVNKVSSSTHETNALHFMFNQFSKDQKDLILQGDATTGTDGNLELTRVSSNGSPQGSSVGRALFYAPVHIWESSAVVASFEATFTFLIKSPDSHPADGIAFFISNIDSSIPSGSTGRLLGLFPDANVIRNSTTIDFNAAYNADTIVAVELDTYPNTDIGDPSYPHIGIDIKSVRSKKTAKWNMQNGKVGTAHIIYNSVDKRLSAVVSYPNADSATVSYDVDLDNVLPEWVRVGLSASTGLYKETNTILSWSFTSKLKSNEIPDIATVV

Chain of Alpha-bungarotoxin (Bungarus multicinctus) (P60615 whole entry, looked up): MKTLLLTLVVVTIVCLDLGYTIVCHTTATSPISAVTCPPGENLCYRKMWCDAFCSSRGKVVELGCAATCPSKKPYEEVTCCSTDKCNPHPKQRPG
Chain of Left-right determination factor 2 (Homo sapiens) (O00292 whole entry, looked up): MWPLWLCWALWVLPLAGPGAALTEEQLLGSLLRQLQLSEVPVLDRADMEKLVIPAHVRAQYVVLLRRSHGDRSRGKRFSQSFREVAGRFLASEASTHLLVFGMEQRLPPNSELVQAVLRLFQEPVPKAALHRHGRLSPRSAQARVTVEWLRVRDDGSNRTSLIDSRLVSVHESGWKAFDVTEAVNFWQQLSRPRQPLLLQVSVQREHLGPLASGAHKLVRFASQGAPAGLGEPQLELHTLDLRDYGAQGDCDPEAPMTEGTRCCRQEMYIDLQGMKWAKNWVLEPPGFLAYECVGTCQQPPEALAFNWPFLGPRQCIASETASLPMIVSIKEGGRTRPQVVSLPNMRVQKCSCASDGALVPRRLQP
Chain of Albumin (Bos taurus) (P02769 whole entry, looked up): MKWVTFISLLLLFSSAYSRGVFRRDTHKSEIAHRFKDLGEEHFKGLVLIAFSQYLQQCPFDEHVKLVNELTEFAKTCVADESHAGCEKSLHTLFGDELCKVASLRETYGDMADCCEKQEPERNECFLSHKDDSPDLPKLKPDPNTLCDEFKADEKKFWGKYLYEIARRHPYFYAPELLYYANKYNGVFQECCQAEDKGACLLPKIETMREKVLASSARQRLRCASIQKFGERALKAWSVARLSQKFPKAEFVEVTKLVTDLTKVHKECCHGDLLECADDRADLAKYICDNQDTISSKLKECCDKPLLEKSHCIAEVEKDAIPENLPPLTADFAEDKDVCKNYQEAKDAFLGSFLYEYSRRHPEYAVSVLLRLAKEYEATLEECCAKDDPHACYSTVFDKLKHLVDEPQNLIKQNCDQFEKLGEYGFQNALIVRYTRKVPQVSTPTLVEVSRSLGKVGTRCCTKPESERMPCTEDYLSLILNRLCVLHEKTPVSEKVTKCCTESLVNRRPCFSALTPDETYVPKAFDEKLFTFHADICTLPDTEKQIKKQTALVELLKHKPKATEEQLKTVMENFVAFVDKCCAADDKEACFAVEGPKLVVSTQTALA
Chain of Torsin-1A-interacting protein 1 (Homo sapiens) (Q5JTV8 whole entry, looked up): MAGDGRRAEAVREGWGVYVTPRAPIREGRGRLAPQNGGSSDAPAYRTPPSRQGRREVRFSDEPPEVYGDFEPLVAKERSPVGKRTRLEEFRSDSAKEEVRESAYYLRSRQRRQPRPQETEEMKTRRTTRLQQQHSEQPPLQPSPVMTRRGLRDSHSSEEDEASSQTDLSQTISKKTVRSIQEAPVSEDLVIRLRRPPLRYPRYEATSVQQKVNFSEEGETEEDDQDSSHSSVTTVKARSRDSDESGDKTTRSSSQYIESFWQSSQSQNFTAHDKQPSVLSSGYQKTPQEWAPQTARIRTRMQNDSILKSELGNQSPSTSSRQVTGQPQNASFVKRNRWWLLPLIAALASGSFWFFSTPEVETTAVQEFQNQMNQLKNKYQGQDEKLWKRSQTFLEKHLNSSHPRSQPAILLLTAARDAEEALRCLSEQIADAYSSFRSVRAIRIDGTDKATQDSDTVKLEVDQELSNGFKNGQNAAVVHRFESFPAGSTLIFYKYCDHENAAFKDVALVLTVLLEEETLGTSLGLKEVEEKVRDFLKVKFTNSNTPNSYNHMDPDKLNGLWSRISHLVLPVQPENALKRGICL

Compound	composite z-score [1]	z-score [2]	composite z-score [3]	composite z-score [4]	composite z-score [5]	composite z-score [6]	composite z-score [7]	composite z-score [8]	composite z-score [9]	composite z-score [10]	composite z-score (Albumin (Bos taurus))	composite Z-score [11]	composite z-score [12]	composite z-score [13]	composite z-score [14]	composite z-score [15]	composite z-score [16]	composite z-score (Sam68 (KHDRBS1))	composite z-score [17]	composite z-score [18]
O=C1O[C@H](c2ccccc2)[C@H](c2ccccc2)N2[C@H]1[C@@H](C(=O)Nc1nc3ccccc3s1)[C@]1(C(=O)Nc3ccc(C#CC4(O)CCCCCC4)cc31)[C@H]2c1ccccc1OCCO	1.37	-2.69	0.561	1.04	-0.243	0.0068	0.0469	0.345	1.34	0.0934	0.743	-0.305 (inactive)	0.0459	-0.0454	0.461	1.82	0.398	1.3	0.413	1.07
OCCCC1=CC(c2ccc(CN3CCCC3)cc2)N(Cc2sc3ccccc3c2Cl)CC1 (stereo not given)	1.32	-4.17	0.758	0.325	-0.585	-0.113	0.0899	0.507	-0.0337	0.827	-0.38	-0.404 (inactive)	0.191	-0.0293	0.483	0.504	-0.456	0.982	0.608	0.913
COC(=O)[C@H](Cc1ccccc1)N1CC(/C=C/C2CC2)=C[C@H]1[C@H](O)Cc1ccccc1	0.484	-4.03	0.396	0.405	-0.647	-0.0944	-0.0693	0.287	0.425	1.2	0.59	-0.0662 (inactive)	-0.095	-0.14	0.456	0.726	0.148	1.2	0.732	0.981
C=CCC(OC(C)=O)[C@@H]1[C@@H](N(Cc2cc3ccccc3o2)C(=O)Cc2ccc(F)cc2)c2cc(OCCCO)ccc2N1C(=O)c1ccc2ccccc2c1 (stereo not given in full)	-0.722	-1.18	-0.453	-0.478	-0.06	-0.0843	0.179	-0.24	0.0682	1.29	-0.379	0.749 (inactive)	-0.118	-0.0904	0.31	-0.234	0.0099	-0.741	-0.173	-0.679
NC(=O)NCC#Cc1ccc2c(c1)[C@]1(C(=O)N2)[C@H](C(=O)NC[C@H](O)c2ccccc2)[C@H]2C(=O)O[C@H](c3ccccc3)[C@H](c3ccccc3)N2[C@@H]1c1ccc(OCCO)cc1	1.25	-1.22	-0.461	0.616	0.541	-0.143	-0.0769	-0.418	0.863	1.43	-0.397	0.491 (inactive)	0.233	-0.0449	0.377	0.791	0.587	1.01	-0.0806	0.798
NC(=O)N1C(=O)C2C(C1=O)C1C=C(CCCO)C2C(c2cccs2)N1Cc1cccc(OC(F)(F)F)c1 (stereo not given)	0.72	-0.933	-0.0132	0.155	0.632	-0.0721	0.723	-0.0132	1.06	0.797	0.729	-0.182 (inactive)	-0.023	-0.0534	0.583	0.789	-0.0259	1.07	-0.0665	0.434
C=CC[C@]1(C(=O)NCCN2CCOCC2)N=C(c2ccc(OCCCO)cc2)O[C@H]1c1ccccc1CN=[N+]=[N-]	0.396	-1.59	0.632	0.21	-0.528	0.0023	-0.203	-0.193	0.554	-0.0452	-0.91	0.363 (inactive)	-0.273	0.0855	0.724	1.41	0.034	0.826	1.38	-0.438
COC(=O)c1ccc([C@H](NC(=O)c2ccco2)[C@]2(C)C[C@H]2C2CCCCC2)cc1	-0.0855	-0.978	-1.6	1.51	1.39	-0.096	0.142	1.46	-0.101	0.351	0.678	0.0201 (inactive)	0.0179	-0.0391	-0.227	1.43	-0.164	-0.552	-1.17	0.208
Cn1cccc1C(O)C1C=CC2C(=O)NC(=O)C2N1Nc1ccc(Cl)cc1Cl (stereo not given)	0.981	-0.202	-0.378	2.24	0.879	0.0044	0.184	1.92	2.08	2.28	1.04	0.589 (inactive)	0.569	0.403	0.731	2.79	1.26	1.29	-0.851	1.21
C=C(/C(=C/C[C@H](OC(C)=O)c1ccccc1OCCO)c1cc(C(=O)OC)ccc1OC)C(C)C	0.83	-1.74	0.0218	-0.227	-0.578	-0.096	0.0469	-0.0244	0.612	-0.0802	0.469	-0.0127 (inactive)	-0.0782	-0.173	0.491	1.26	-0.0654	0.527	-0.152	0.548
